# Experimental data from PMC6925144, “A prospective compound screening contest identified broader inhibitors for Sirtuin 1” (Scientific Reports, 2019).
# Whole data set: some 3,200 compounds, median “TSA(without NAD+) / Primary screening (TSA) / delta Tm (K)” near -0.07, cut for the highest 2% near 0.37. What follows is part of a selection rich in the highest values, with near analogues and random picks from the rest.
# Molecular target: NAD-dependent deacetylase Sirtuin 1 (human, UniProt Q96EB6)
# Sequence (Q96EB6 2-747 limits assumed): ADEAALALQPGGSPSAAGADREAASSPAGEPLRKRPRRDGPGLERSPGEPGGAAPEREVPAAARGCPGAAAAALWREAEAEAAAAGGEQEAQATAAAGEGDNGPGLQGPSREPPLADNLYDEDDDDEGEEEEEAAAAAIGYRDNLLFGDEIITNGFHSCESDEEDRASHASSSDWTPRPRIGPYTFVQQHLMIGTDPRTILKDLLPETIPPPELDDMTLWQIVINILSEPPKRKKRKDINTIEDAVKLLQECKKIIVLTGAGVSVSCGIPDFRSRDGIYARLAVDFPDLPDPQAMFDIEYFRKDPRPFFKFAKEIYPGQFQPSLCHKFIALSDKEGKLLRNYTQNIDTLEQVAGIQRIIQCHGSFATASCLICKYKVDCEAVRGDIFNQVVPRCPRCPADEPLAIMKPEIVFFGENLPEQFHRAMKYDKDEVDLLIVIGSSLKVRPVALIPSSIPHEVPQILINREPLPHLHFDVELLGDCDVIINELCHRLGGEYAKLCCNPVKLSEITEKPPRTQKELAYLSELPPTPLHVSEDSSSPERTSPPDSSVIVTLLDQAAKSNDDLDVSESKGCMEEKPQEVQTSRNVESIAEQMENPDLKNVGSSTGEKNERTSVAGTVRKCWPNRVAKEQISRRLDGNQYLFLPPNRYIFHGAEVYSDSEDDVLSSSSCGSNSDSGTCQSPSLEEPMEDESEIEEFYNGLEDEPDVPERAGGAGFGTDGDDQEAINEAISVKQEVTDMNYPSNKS
# Assay: primary screen, delta tm
# Parameters: single well (n = 1)
# Details: 10 µM
# Experimental: A total of 3,192 compounds extracted from the proposed lists were first screened by thermal shift assay (TSA), which determined a melting temperature shift (ΔTm) of Sirtuin 1 upon the addition of a test compound at a concentration of 10 µM (n = 1) with primary hit criteria of ΔTm > 0.45 K or ΔTm < −1.5 K. Primary hits (48 compounds) were retested in the same assay at three concentrations (5, 10, 20 µM, n = 4) for hit confirmation and for dose-dependency check. Secondary hits (41 compounds) were checked their selectivity for Sirtuin 1 based on counterscreening on unrelated protein targets (bovine carbonic anhydrase (CA) and recombinant SH2 domain of hABL1 kinase (ABL1)) at three different concentrations (5, 10, 20 µM, n = 4), which yielded 38 hit compounds, hereafter referred to as TSA hits. The TSA screening above was conducted in the absence of NAD+.
row,SMILES,TSA(without NAD+) / Primary screening (TSA) / delta Tm (K)
1,CS(=O)(=O)c1ccc(NC(=O)c2ccccc2SCC(=O)NC23CC4CC(CC(C4)C2)C3)cc1,-0.03
2,NC(=O)c1ccc(C(=O)OCC(=O)c2cc3ccccc3o2)cc1,-0.38
3,CN(c1ccccc1)S(=O)(=O)c1cccc(C(=O)Nc2sccc2C(N)=O)c1,0.38
4,CCOC(=O)c1ccc(S(=O)(=O)N2CCC(C(=O)OCC(=O)NCC34CC5CC(CC(C5)C3)C4)CC2)cc1,-0.13
5,COc1cc(/C=N/NC(=O)c2cc3c(s2)CCCC3)ccc1OCC(=O)Nc1ccc(C)cc1,-0.22
6,COc1ccc(N(C)S(=O)(=O)c2cccc(C(=O)Nc3ccc(OC)c(OC)c3)c2)cc1,-0.31
7,Cc1nc(N2CCC(C(N)=O)CC2)c2c3c(sc2n1)CCCCC3,0.78
8,Cc1ccc(OCC(O)Cn2c(C(F)(F)F)ccc(C(N)=O)c2=O)cc1 (stereo not drawn),-0.13
9,COc1ccc(C(=O)C2=C(O)C(=O)N(CCCN3CCOCC3)C2c2ccco2)cc1Cl (stereo not drawn),0.02
10,Cc1ccc(N(C)S(=O)(=O)c2cccc(C(=O)NNC(=O)CC34CC5CC(CC(C5)C3)C4)c2)cc1,0.45
11,Cc1ccc(-n2c(C)c(C)c3c(N)ncnc32)cc1,0.02
12,c1ccc(CN2CCCCCC2)c(CNc2ccc3nnnn3n2)c1,-0.11
13,NCC(N)C1CCC1 (stereo not drawn),-0.31
14,CCOc1ccc(CCNC(=O)COC(=O)CNC(=O)C23CC4CC(CC(C4)C2)C3)cc1OCC,0.03
15,O=C(COC(=O)CNC(=O)C12CC3CC(CC(C3)C1)C2)Nc1ccccc1Cc1ccccc1,0.13
16,NC(=O)c1ccc(C(=O)OCC(=O)Nc2ccccc2-c2ccccc2)cc1,-0.18
17,Cc1sc2nc(CSc3ccccc3)nc(N3CCC(C(N)=O)CC3)c2c1C,0.52
18,COc1ccc(NC(=O)c2cccc(S(=O)(=O)N(C)c3ccc(OC)cc3)c2)cc1,0.03
19,O=C(CCc1c[nH]c2ccccc12)Nc1nnc(-c2ccccc2)o1,0.52
20,Cc1[nH]c2ccccc2c1CC(=O)Nc1cccc(-c2noc(=O)[nH]2)c1,0.07
21,CC(NC(=O)COC(=O)CCCN1C(=O)c2cccc3cccc(c23)C1=O)C12CC3CC(CC(C3)C1)C2 (stereo not drawn),-0.34
22,COc1cc(C=C(C(=O)NCC2CCCO2)C(=O)NCC2CCCO2)ccc1OCC(=O)Nc1ccc(C)cc1 (stereo not drawn),-0.08
23,Cc1nc2cc(NC(=O)C3Cc4ccccc4O3)ccc2o1 (stereo not drawn),0.03
24,Cc1ccc(-c2nn(-c3ccccc3)cc2C(=O)NCc2nnc3ccccn23)cc1,-0.03
25,NC1=Nc2nc3ccccc3n2C(c2ccc(-c3ccc(C(=O)O)cc3)o2)N1 (stereo not drawn),1.36

row,SMILES,TSA(without NAD+) / Primary screening (TSA) / delta Tm (K)
1,Cc1ccc(N(C)S(=O)(=O)c2cccc(C(=O)Nc3ccc(Br)c(C)c3)c2)cc1,0.48
2,O=C1NC(=O)c2ccccc2/C1=C\NNC(=O)C12CC3CC(CC(C3)C1)C2,0.33
3,Cc1ccc(NC(=O)NCCc2cccc(O)c2)cc1NC(=O)NCCc1cccc(O)c1,0.38
4,O=C1NC(=S)N/C1=C\c1ccccc1OCc1ccc(C(=O)O)cc1,0.38
5,CC(=C/c1ccccc1)/C=N/NC(=O)c1cc(-c2ccc(C)cc2)n[nH]1,1.06
6,COc1ccccc1NC(=O)COc1ccc(C(=O)OCC(=O)NC23CC4CC(CC(C4)C2)C3)cc1OC,0.08
7,Oc1ccccc1/C=N/c1ccccc1O,-0.13
8,Cn1ncc2c(=O)n(CC(=O)N3CCCc4c(C(N)=O)cccc43)cnc21,-0.18
9,CS(=O)(=O)c1cccc(C(=O)N(Cc2ccccc2)c2ccccc2)c1,-0.13
10,NC(=O)C1CCN(c2ncnc3sc4c(c23)CCCCC4)CC1,0.36
11,Cc1ccc(C23CC4CC(CC(C(=O)OC(C)C(=O)Nc5ccc(S(N)(=O)=O)cc5)(C4)C2)C3)cc1C (stereo not drawn),0.48
12,NC(=O)C1CCN(c2ncnc3sc4c(c23)CCCC4)CC1,0.28
13,COc1ccc(N(C)S(=O)(=O)c2cccc(C(=O)Nc3ccc(-n4cnnn4)cc3)c2)cc1,0.59
14,COc1ccc(N(C)S(=O)(=O)c2cccc(C(=O)Nc3cccc4ccccc34)c2)cc1,-0.13
15,CC(O)CC(C)(C)CNC(=O)Nc1ccc(F)cc1 (stereo not drawn),-0.13
16,Cc1sc2nc(CSc3ccccc3)nc(N3CCCC(C(N)=O)C3)c2c1C (stereo not drawn),-0.12
17,COc1ccc(NC(=O)CC23CC4CC(C2)CC(CC(=O)Nc2ccc(OC)cc2)(C4)C3)cc1,0.15
18,Cc1ccc(NC(=O)C(OC(=O)C23CC4CC(CC(O)(C4)C2)C3)c2ccccc2)c([N+](=O)[O-])c1 (stereo not drawn),0.07
19,Cc1ccc([N+](=O)[O-])cc1S(=O)(=O)Nc1ccc(C(=O)OC(C)C(=O)NC23CC4CC(CC(C4)C2)C3)cc1 (stereo not drawn),0.86
20,COc1cccc(NC(=S)Nc2cccc(S(=O)(=O)N(C)c3ccccc3)c2)c1,-0.03
21,Cc1ccc(C2C(C(=O)c3cc4ccccc4o3)=C(O)C(=O)N2CCCN2CCOCC2)o1 (stereo not drawn),0.02
22,COc1ccc(C(=O)NCCc2ccc(-c3csc(C)n3)s2)cc1,0.07
23,CN(Cc1ccccc1)C(=O)NCC1CCN(c2ccncc2)CC1,-0.02
24,NC(=O)C1CCN(c2ncnc3sc4c(c23)CCC4)CC1,-0.21
25,CCCn1c(NC(=O)c2ccc3c(c2)CCC(=O)N3)nc2ccccc21,0.12

row,SMILES,TSA(without NAD+) / Primary screening (TSA) / delta Tm (K)
1,Cc1cc(CSc2nc3ccccc3[nH]2)no1,0.07
2,COc1ccc(N(C)S(=O)(=O)c2cccc(C(=O)Nc3sc4c(c3C(N)=O)CCC(C)C4)c2)cc1 (stereo not drawn),0.08
3,Cc1c(CCC#N)c(Cl)n2c(nc3ccccc32)c1C#N,-0.04
4,Cc1sc2nc(-c3cccnc3)nc(N3CCC(C(N)=O)CC3)c2c1C,0.25
5,Cc1sc2nc(-c3cccs3)nc(N3CCC(C(N)=O)CC3)c2c1C,0.58
6,CN(c1cccc(Cl)c1)S(=O)(=O)c1cccc(C(=O)Nc2ccc(C(N)=O)cc2)c1,0.08
7,CCNC(=O)c1cccc(NC(=O)C2CCN(S(=O)(=O)c3cc(C(C)(C)C)ccc3C)CC2)c1,0.17
8,Cc1ccc(N(C)S(=O)(=O)c2cccc(C(=O)Nc3cccc(C(=O)NC4CC4)c3)c2)cc1,0.06
9,Cc1ccc(N(C)S(=O)(=O)c2cccc(C(=O)Nc3ccc4c(c3)C(=O)N(C)C4=O)c2)cc1,0.45
10,N#Cc1c(Cn2nnc3ccccc3c2=O)cn2ccccc12,0.07
11,COc1cccc(NC(=O)c2cccc(S(=O)(=O)N(C)c3ccc(C)cc3)c2)c1,-0.02
12,CN(Cc1nc2ccccc2s1)C(=O)CSc1nnc(CC2CCS(=O)(=O)C2)o1 (stereo not drawn),-0.13
13,COc1ccc(C(N)=O)cc1NC(=O)c1nc2nc(C)cc(C)n2n1,-0.15
14,Cc1nc(COc2ccc(C(=O)Nc3ccc(S(=O)(=O)Nc4cccc(F)c4)cc3)cc2)cs1,0.09
15,O=C(NC1=NCCS1)c1cc(Cl)ccc1O,-0.05
16,Cc1ccc(S(=O)(=O)N2CCN(C(=O)CSc3nnc(NCc4ccco4)s3)CC2)cc1,0.16
17,O=C1/C(=C/c2cnn(-c3ccccc3)c2)Oc2cc(O)ccc21,1.25
18,CCCn1nnnc1CN1C(=O)NC(Cc2c[nH]c3ccccc23)C1=O (stereo not drawn),-0.28
19,NC(=O)Cc1ccc(NC(=O)c2cc(Br)ccc2Cl)cc1,-0.11
20,Cc1ccc(N(C)S(=O)(=O)c2cccc(C(=O)Nc3ccncc3)c2)cc1,-0.18
21,O=C1CCCN1c1cccc(NS(=O)(=O)c2cccc(F)c2)c1,-0.02
22,Cc1nn(CC(=O)N2CCC(N3CCCC3C(N)=O)CC2)cc1-c1ccccc1 (stereo not drawn),-0.22
23,CN(c1ccccc1)S(=O)(=O)c1cccc(NC(=O)c2ccc(C(N)=O)cc2)c1,0.02
24,CCOc1cc(/C=N/NC(=O)c2cc3c(s2)CCCC3)ccc1OCC(=O)Nc1cccc(C(F)(F)F)c1,5.11
25,Cc1nc(N2CCC(NC(N)=O)CC2)c2c3c(sc2n1)CCCC3,-0.03

row,SMILES,TSA(without NAD+) / Primary screening (TSA) / delta Tm (K)
1,CN(c1ccccc1)S(=O)(=O)c1cccc(NC(=O)c2cccc(C#N)c2)c1,0.13
2,CN(c1ccccc1)S(=O)(=O)c1ccc(C(=O)Nc2cccc(S(=O)(=O)N3CCOCC3)c2)cc1,0.02
3,NC(=O)c1ccc(CNC2CCCCCC2)o1,-0.05
4,Cc1cc(N(C)C)n2nc(C(F)(F)F)c(-c3ccccc3)c2n1,-0.18
5,CC(=O)Nc1ccc(NC(=O)c2cccc(S(=O)(=O)N(C)c3ccc(C)cc3)c2)cc1,-0.11
6,COC(=O)c1cc(-c2csc(NC(=O)c3cccc(NC(=O)c4cnoc4C)c3)n2)c[nH]1,0.46
7,Cc1nc(-c2ccccn2)[nH]c(=O)c1CC(=O)NCc1cccc(Oc2ccccc2)c1,0.09
8,COc1ccccc1NS(=O)(=O)c1ccc(NC(=O)CNC(=O)C23CC4CC(CC(C4)C2)C3)cc1,0.03
9,Cn1cc(C(=O)Nc2cccc(C3(C)NC(=O)NC3=O)c2)c2ccccc21 (stereo not drawn),-0.14
10,NC(=O)C1CCN(c2nc(CSc3ccccc3)nc3sc4c(c23)CCCC4)CC1,1.78
11,Cc1ccc(N(C)S(=O)(=O)c2cccc(C(=O)NNC(=O)c3ccncc3)c2)cc1,-0.08
12,O=C(NC1(C(=O)N2CCN(C(=O)c3cnccn3)CC2)CCOC1)OCc1ccccc1 (stereo not drawn),-0.12
13,COc1ccc(NC(=O)C2=COCCO2)cc1S(=O)(=O)N1CCOCC1,-0.13
14,COc1ccc(Br)cc1/C=C1/Cc2ccccc2C1=O,-0.08
15,NC(=O)c1ccc(CN2CCSCC2)cc1,0.06
16,COc1ccc(NC(=O)COc2ccc(C(=O)NCC34CC5CC(CC(C5)C3)C4)cc2OC)cc1,-0.34
17,Cc1ccc2nc(-c3ccc(NC(=O)C(C)Cl)cc3)sc2c1 (stereo not drawn),0.22
18,CC(CN1CCOCC1)NC(=O)C(Cc1ccccc1)n1cnnn1 (stereo not drawn),-0.23
19,CC1CCc2[nH]c3ccc(C(=O)Nc4cccc(S(=O)(=O)N(C)c5ccccc5)c4)cc3c2C1 (stereo not drawn),0.42
20,O=c1onc(-c2cnccn2)n1Cc1nc2cc([N+](=O)[O-])ccc2o1,-0.12
21,NC(=O)c1ncn(-c2ccncc2)c1N,-0.02
22,CC(C)(C)c1ccccc1NC(=O)c1ccc(S(=O)(=O)N2CCCC2)cc1,-0.07
23,O=C(O)C1CC(=O)N(c2cccc(-c3nc(C4CC4)no3)c2)C1 (stereo not drawn),0.03
24,Cc1ccc(N(C)S(=O)(=O)c2cccc(C(=O)NCCc3c[nH]c4ccccc34)c2)cc1,0.23
